Here are results for 24 compounds from PubChem BioAssay (Tox21).

Test [1] is described as follows: qHTS assay to identify small molecule antagonists of the thyroid receptor (TR) signaling pathway (AID 743065; active = well fitted curve in the direction sought with a large enough effect in the repeat runs; inconclusive = weak or mixed curves; inactive = no such curve, though single readings can be large; an effect the other way counts as inactive or inconclusive; also: nearly all actives have a fitted effect of over 55% in size; also: potency is read from the fitted curve at half-maximal effect). The procedure, abridged:
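Antagonism measured as loss of luciferase signal in GH3 cells stably carrying a TRE-luciferase reporter, co-treated with compound and T3 (1 nM final) for 23.5 h at 37 C. Viability was read in the same well by CellTiter-Fluor.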
In general terms: qHTS replaces the single test concentration by a dilution series.

The subject of test [2] is thyroid hormone receptor (rat, GH3 cells). Description: qHTS assay to identify small molecule agonists of the thyroid receptor (TR) signaling pathway (AID 743066).
Test [3] in a line: qHTS assay to identify small molecule antagonists of the estrogen receptor alpha (ER-alpha) signaling pathway - cell viability counter screen (AID 743074).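 Also: HEK293 cells carrying ER-alpha-UAS-bla reporter stimulated with 17beta-estradiol; nearly all actives have a fitted effect of over 45% in size.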 Also: potency is read from the fitted curve at half-maximal effect.
A short description of test [4]: qHTS assay to identify small molecule antagonists of the estrogen receptor alpha (ER-alpha) signaling pathway using the BG1 cell line (AID 743080).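 Also: BG1 cells stimulated with 17beta-estradiol alongside compound; nearly all actives have a fitted effect of over 25% in size.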 Also: potency is read from the fitted curve at half-maximal effect. The essentials: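 Endogenous full-length ER-alpha in BG1-Luc-4E2 cells drives a stably integrated 4×ERE luciferase gene; compounds were tested against 17beta-estradiol over 21.5 h, with luminescence and multiplexed viability fluorescence recorded.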

For another test, the target named is Aromatase (Homo sapiens) (UniProt P11511). Description: qHTS assay to identify aromatase inhibitors (AID 743083; active = well fitted curve in the direction sought with a large enough effect in the repeat runs; inconclusive = weak or mixed curves; inactive = no such curve, though single readings can be large; an effect the other way counts as inactive or inconclusive; also: nearly all actives have a fitted effect of over 55% in size; also: potency is read from the fitted curve at half-maximal effect).
Chain of Aromatase (Homo sapiens) (P11511 whole entry, looked up): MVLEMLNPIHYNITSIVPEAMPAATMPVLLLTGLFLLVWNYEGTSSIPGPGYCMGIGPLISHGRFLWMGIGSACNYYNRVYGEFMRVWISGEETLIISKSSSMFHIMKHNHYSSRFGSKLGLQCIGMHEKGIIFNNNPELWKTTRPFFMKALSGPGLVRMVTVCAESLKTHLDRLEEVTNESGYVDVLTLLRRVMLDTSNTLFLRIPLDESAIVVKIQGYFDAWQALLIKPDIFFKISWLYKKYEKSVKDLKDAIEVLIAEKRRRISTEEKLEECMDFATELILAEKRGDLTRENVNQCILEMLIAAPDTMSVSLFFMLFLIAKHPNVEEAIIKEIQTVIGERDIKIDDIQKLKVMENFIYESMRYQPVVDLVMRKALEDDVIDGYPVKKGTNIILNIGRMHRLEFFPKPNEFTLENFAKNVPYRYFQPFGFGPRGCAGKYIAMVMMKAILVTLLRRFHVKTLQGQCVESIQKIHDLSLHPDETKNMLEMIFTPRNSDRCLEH
Test [5] concerns the target Estrogen receptor (Homo sapiens) (UniProt P03372). In words: qHTS assay to identify small molecule antagonists of the estrogen receptor alpha (ER-alpha) signaling pathway (AID 743069; active = well fitted curve in the direction sought with a large enough effect in the signal ratio in the repeat runs, not every such curve was filed as active; inconclusive = weak or mixed curves, or effect the other way; inactive = no such curve, though single readings can be large or run the other way; the % refers to the signal ratio). The essentials:
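Antagonist mode: compounds in DMSO were co-added with 17beta-estradiol to ER-alpha-bla HEK293 cells (2% charcoal-stripped serum) and left 18 h at 37C. Reporter inhibition was measured as FRET fluorescence after 2 h LiveBLAzer substrate at room temperature.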

The target is the same in test [6]. In words: qHTS assay to identify small molecule agonists of the estrogen receptor alpha (ER-alpha) signaling pathway (AID 743075).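 Also: HEK293 GripTite cells with ER-alpha and UAS-driven beta-lactamase reporter.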 Also: potency is read from the fitted curve at half-maximal effect.
For test [7] the target is unchanged. In words: qHTS assay to identify small molecule agonists of the estrogen receptor alpha (ER-alpha) signaling pathway using the BG1 cell line (AID 743079; active = well fitted curve in the direction sought with a large enough effect in the repeat runs; inconclusive = weak or mixed curves; inactive = no such curve, though single readings can be large; an effect the other way counts as inactive or inconclusive; also: nearly all actives have a fitted effect of over 20% in size; also: potency is read from the fitted curve at half-maximal effect). Particulars: BG1Luc4E2 cells, ERE-luciferase agonist, 22 h; activation: at 70.3 µM (top of the series).
Test [8] is described as follows: qHTS assay to identify small molecule antagonists of the estrogen receptor alpha (ER-alpha) signaling pathway using the BG1 cell line - cell viability counter screen (AID 743081; active = well fitted curve in the direction sought with a large enough effect in the repeat runs; inconclusive = weak or mixed curves; inactive = no such curve, though single readings can be large; an effect the other way counts as inactive or inconclusive;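 also: compound given together with 17beta-estradiol as the ER stimulus; nearly all actives have a fitted effect of over 45% in size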; also: potency is read from the fitted curve at half-maximal effect).

Calls of active or inactive are those of the source. Unless noted, calls follow the shape of the full dose curve.

Chain of Estrogen receptor (Homo sapiens) (P03372 whole entry, looked up): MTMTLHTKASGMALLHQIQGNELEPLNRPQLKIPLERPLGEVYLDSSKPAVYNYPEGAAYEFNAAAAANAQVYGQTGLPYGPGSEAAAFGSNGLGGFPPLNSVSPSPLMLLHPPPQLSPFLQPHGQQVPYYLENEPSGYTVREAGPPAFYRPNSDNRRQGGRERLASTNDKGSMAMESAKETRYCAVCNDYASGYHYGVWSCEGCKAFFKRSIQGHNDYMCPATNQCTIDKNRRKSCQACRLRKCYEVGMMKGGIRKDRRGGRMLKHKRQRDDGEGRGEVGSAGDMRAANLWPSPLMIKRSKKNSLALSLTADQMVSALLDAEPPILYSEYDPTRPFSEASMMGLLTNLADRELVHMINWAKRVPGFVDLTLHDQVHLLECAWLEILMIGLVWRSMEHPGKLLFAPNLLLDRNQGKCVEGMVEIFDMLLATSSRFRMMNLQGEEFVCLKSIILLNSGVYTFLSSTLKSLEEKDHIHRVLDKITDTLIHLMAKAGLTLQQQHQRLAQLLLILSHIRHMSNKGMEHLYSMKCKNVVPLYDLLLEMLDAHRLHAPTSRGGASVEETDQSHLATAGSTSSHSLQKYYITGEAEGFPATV

With `Nc1nc(N)c(N)c(N)n1`, the Potency entry (in test [1]; in [2]; in test [3]; in test [4]; in the test with Aromatase (Homo sapiens)) was “inactive” in each case.

For the compound `ClC1=C(Cl)[C@]2(Cl)[C@@H]3[C@H]4C[C@H]([C@@H]5O[C@H]45)[C@@H]3[C@@]1(Cl)C2(Cl)Cl`, the Potency entry in test [2], in test [5], in test [3], in test [6], in test [7] and in test [4] was “inactive” in each case. The Potency result (in test [8]; with Aromatase (Homo sapiens)) was “inactive” throughout.

Take `Cc1cnc2c(C(=O)O)c(Cl)ccc2c1`: the Potency entry in [2], in test [5], in [3], in test [6], in test [7] and in test [4] was “inactive” in each case. The Potency entry (in [8]; with Aromatase (Homo sapiens)) was “inactive” throughout.

Consider `S=C=Nc1ccccc1`, for which the Potency entry in test [2], in test [5], in test [3], in test [6], in test [7] and in test [4] was “inactive” in each case. Further, the Potency entry (in [8]; in the test with Aromatase (Homo sapiens)) was “inactive” throughout.

For `O=C1C[C@@H]2OCC=C3CN4CC[C@]56c7ccccc7N1[C@H]5[C@H]2[C@H]3C[C@H]46`, the Potency entry (in [1]; in test [2]; in test [3]; in test [8]; with Aromatase (Homo sapiens)) was “inactive” each time.

`CN1C(=O)[C@@H](NC(=O)c2cc3ccccc3[nH]2)N=C(c2ccccc2)c2ccccc21`: in test [1], the Potency was 5.96 µM (active). For the same compound, the Potency entry in test [2], in test [3] and in test [8] was “inactive” each time.

With `N#Cc1c2ccccc2cc2ccccc12`, the Potency entry (in test [1]; in [2]; in test [3]; with Aromatase (Homo sapiens)) was “inactive” throughout.

On to `CC1=C2C[C@H]3[C@@H](CC=C4C[C@@H](O)CC[C@@]43C)[C@@H]2CC[C@]12O[C@@H]1C[C@H](C)CN[C@H]1[C@H]2C`, for which the Potency result in test [2], in [5], in test [3], in test [6], in [7] and in [4] was “inactive” throughout. Also, the Potency entry with Aromatase (Homo sapiens) was “inactive”.

Take `O=[N+]([O-])C(Br)Br`: the Potency entry in test [1], in test [2], in test [3] and in test [8] was “inactive” in each case.

On to `CC1(C)[C@H](/C=C2\CCSC2=O)[C@@H]1C(=O)OCc1coc(Cc2ccccc2)c1`, for which the Potency in [1] was 43.3 µM (active); in test [4], 68.6 µM (active). Besides, the Potency result (in test [2]; in [3]; in [6]; in test [8]; in the test with Aromatase (Homo sapiens)) was “inactive” in each case.

For `CCN(CC)CCc1c[nH]c2ccccc12`, the Potency entry in test [2], in test [5], in [3], in [6], in test [7] and in [4] was “inactive” throughout. In addition, in test [8], the Potency result is “inactive”.

For `CCOP(=S)(OCC)SC(CCl)N1C(=O)c2ccccc2C1=O` (centres undefined), the Potency result (in test [2]; in [3]; with Aromatase (Homo sapiens)) was “inactive” in each case.

As to `COc1ccc2c3c1O[C@H]1[C@H](O)CC[C@H]4[C@@H](C2)N(C)CC[C@@]341`, the Potency result (in test [3]; in test [8]; with Aromatase (Homo sapiens)) was “inactive” throughout.

Turning to `CN1CCc2cc3c(cc2C1O)OCO3` (centres undefined), the Potency entry (in test [2]; in [3]; with Aromatase (Homo sapiens)) was “inactive” in each case.

`CC(C)(C)c1ccc(OP(=O)(Oc2ccccc2)Oc2ccccc2)cc1`: the Potency result (in [2]; in test [3]; in test [6]; in test [4]; in test [8]; in the test with Aromatase (Homo sapiens)) was “inactive” each time.

Turning to `CN`, the Potency result (in test [2]; in test [3]; in test [8]; in the test with Aromatase (Homo sapiens)) was “inactive” each time.

On to `Brc1ccc(Oc2ccc(Br)cc2Br)c(Br)c1`, for which the Potency result (in test [2]; in test [3]; in test [6]; in [8]; with Aromatase (Homo sapiens)) was “inactive” each time. The Potency in test [7] is 19.4 µM (active).

As for `Cc1ccn2nc(S(=O)(=O)Nc3c(F)cccc3F)nc2n1`, the Potency result (in test [3]; in [8]; with Aromatase (Homo sapiens)) was “inactive” in each case.

`CCCCC(CC)COC(=O)c1ccccc1C(=O)OCC(CC)CCCC` (centres undefined): the Potency result in test [2], in test [5], in test [6], in test [7], in test [4] and in test [8] was “inactive” throughout. Also, the Potency result in the test with Aromatase (Homo sapiens) was “inactive”.

With `CNC(C)(C)Cc1ccccc1`, the Potency result (in test [2]; in test [3]; in [4]; in test [8]; with Aromatase (Homo sapiens)) was “inactive” in each case.

Consider `C[C@H]1[C@H](c2ccc(Cl)cc2)SC(=O)N1C(=O)NC1CCCCC1`, for which the Potency entry in [3], in [6] and in [8] was “inactive” throughout. The Potency in test [4] was 61.1 µM (active).

For `O=[N+]([O-])c1cc(C(F)(F)F)c(Cl)c([N+](=O)[O-])c1Nc1ncc(C(F)(F)F)cc1Cl`, the Potency in [3] is 49 µM (active); in test [6], 49 µM [inconclusive] (active); in test [8], 68.6 µM (active); with Aromatase (Homo sapiens), 2.73 µM (active).

Consider `Oc1ccc([C@H]2CNCc3c2ccc(O)c3O)cc1O`, for which the Potency entry in test [2], in test [5], in [6], in [7], in test [4] and in [8] was “inactive” throughout. In addition, the Potency result with Aromatase (Homo sapiens) was “inactive”.

On to `S=C=NCCc1ccccc1`, for which the Potency result (in [2]; in test [5]; in test [3]; in [6]; in [8]; with Aromatase (Homo sapiens)) was “inactive” each time. In addition, the Potency in test [7] is 54.6 µM (active).
